For this experiment, the target named is Interleukin-8 (IL8, CXCL8), C-terminal His-tagged (Homo sapiens, UniProt P10145 SEQ:1-72). The experiment can be described thus: competition; competition TR-FRET; G18A. The settings on record: tags: C-terminal 6xHis (Sino Biological); ssRNA; 2'-F G, 2'-OMe A/C/U, 5' C6NH2, 3' idT. The procedure:
To better understand the sequence requirements and to confirm the stem structures of members of the Aptamer 3 family as determined from sequence covariation analysis from both the primary and secondary (degenerate) selections, a series of variants which included mutations and deletions to the predicted stems were synthesized and screened (Table 24). Activity of each of these variants were tested using a time resolved competition TR-FRET assay in which the labeled parent Aptamer 3 was competed with increasing concentrations of unlabeled variants for binding to IL8 (FIG. 14). Briefly, 2-fold dilutions of thermally equilibrated aptamers were made in TR-FRET Buffer (50 mM MOPS, pH 7.4, 125 mM NaCl, 5 mM KCl, 50 μM CHAPS, 0.1 mg/mL BSA, 1 mM CaCl₂, and 1 mM MgCl₂). 5 μL of aptamer or control solution was added to 5 μl mix of 10 nM C-terminal His-tagged-IL8, 60 nM ALEXA FLUOR® 647-labeled Aptamer, and 5 nM anti-His-Eu (Perkin Elmer) in a black wall low volume 384 well plate (Greiner). For control, 5 μl of 1000-fold excess of unlabeled parent aptamer or 5 μl TR-FRET buffer alone was added to the mix of ALEXA FLUOR® 647-labeled aptamer, His-IL8, and anti-His-Eu. The plate was covered with a plate seal and subsequently incubated in the dark for 1 hour at room temperature. The plate was read on a Biotek CYTATION™ 5 plate reader. […]
(In general: Time-resolved FRET reads energy transfer from a long-lived donor to a nearby acceptor.)
In turn, UGAUGACGGUAGAUUACAGGUAGAGUGACCGCAUCU yielded a binding signal of around 5 fold worse than Aptamer 3.

For the origin of these results see patent publication US20210230599, “STEM-LOOP COMPOSITIONS AND METHODS FOR INHIBITING INTERLEUKIN-8” (VITRISA THERAPEUTICS, INC., published 2021).
